The whole screen tested about 200,000 compounds, of which about 25 (0.01%) were called active. Not shown: some 23% with an inconclusive outcome. Calls follow the shape of the dose curve; as a rule, active = well fitted inhibition curve with a large enough effect in the signal ratio, with a control signal flat (not every such curve was filed as active); inconclusive = small, poorly fitted or top-dose-only effect, or effect the other way, or a change in a side signal; inactive = flat fitted curve, though single readings scatter; the % refers to the signal ratio. This excerpt belongs to a sample that is enriched for actives.
Assay: qHTS Assay for Modulators of Lamin A Splicing
Conditions: HeLa LMNA splicing GFP/RFP minigene ratio, 48 h; series mostly up to 46 µM; ratio change, negative = inhibition: at the top concentration
From the text: NCGC Assay Overview: Hutchinson-Gilford Progeria Syndrome (HGPS) is a pediatric premature aging disease caused by a spontaneous mutation in the lamin A/C (LMNA) gene. The mutation activates a cryptic splice site in the LMNA pre-mRNA which results in production of a pre-lamin A protein that cannot be processed properly. The mutant protein accumulates in the nucleus and negatively affects numerous cellular functions. Correction of the splicing defect in HGPS patient cells using a targeted oligonucleotide (exo11) leads to reversal of the cellular disease phenotypes. To identify small molecule modulators of aberrant LMNA splicing, a homogenous assay was constructed in HeLa cells that used a GFP containing minigene to report on correction of aberrant splicing in lamin A and a RFP (DsRed2) to report on cell viability, uniformity and nonspecific effects on the assay signal. This assay was adapted to laser-scanning microplate cytometry (Acumen, TTP Labtech) where miniaturization of the assay to a 1,536-well plate format was possible. References: Bowen, W. P.; Wylie, P. G. Application of Laser-Scanning Fluorescence Microplate Cytometry in High Content Screening. Assay Drug Dev Technol 2006;4:209-221. Scaffidi P, Misteli T. Reversal of the cellular phenotype in the premature aging disease Hutchinson-Gilford progeria syndrome. Nat.
NCGC Assay Protocol Summary: Reagents/Controls: Stable clones expressing DsRed2 and lamin A-EGFP were generated by Cell and Molecular Technologies in S3 HeLa cells. HeLa cells were prepared for the assay when they were 70-90% confluent. The cells were counted and resuspended in Opti-MEM I (no phenol red; Gibco), 2% FBS, 1% penicillin/ streptomycin (Gibco) at concentration of 120 cells/uL concentration. The suspension was passed through a Falcon basket filter with pore size 40um (Beckton Dickson). Control titrations: column […] 1536-well plate contained a sixteen point titration (1:2 dilutions) in duplicate of ancitabine (Sigma: A8598) beginning at 40 uM final concentration. Column 2 contained a sixteen point titration (1:2 dilutions) of cycloheximide beginning at 1.4 mM final concentration. Column 3 contained ancitabine at 40 uM and column 4 contained was the vehicle control (0.5% DMSO final concentration). Assay Steps: 5 uL of HeLa cells were plated in Aurora LoBase black clear bottom (cyclic-olefin polymer) 1536-well plates at a final density of 600 cells/well. Controls and library compounds were added with a 1536-well pin array using the Kalypsys pin-tool. The plates were then incubated for 48 hrs in a cell-culture incubator (37 °C; 5% CO2, 98% humidity). Following incubation the plates were read on the Acumen Explorer using the 488 nm laser. Data was collected on objects between 10 and 100 um in size. Cell objects were defined by a 15 um width x 10 um depth filter. The ratio of the total object intensity in PMT1 (500-530 nm emission; GFP) over PMT3 (575-640 nm emission; RFP) was calculated for analysis. Keywords: NIH Roadmap, MLSCN, MLI, MLSMR, qHTS, NCGC, lamin A, Progeria, RNA splicing.
% is scaled to controls: 0 for no effect and ±100 for the full control effect.

Ratio change, negative = inhibition, inactive:
CCc1ccc(NS(=O)(=O)c2ccc3[nH]cc(C(=O)NCCc4cccc(C)c4)c(=O)c3c2)cc1 -2.18%, Cc1cc(NC(=O)CSc2nc3c(cc2C#N)CCCCC3)no1 16.5%, CC1(C)CC(=O)c2cnc3nc4ccccc4n3c2C1 0.78%, Cc1ccc(/C([O-])=C(/C(=S)NCc2ccco2)[n+]2ccccc2)cc1[N+](=O)[O-] 1.77%, C=CCn1c(CNC(=O)c2ccco2)nnc1SCC(=O)c1ccc(OC)cc1 17.7%, COc1cc(CN(C(=O)c2ccccc2Br)c2ccccn2)cc(OC)c1OC 4.95%, Cc1ccc(C)c(-n2nnnc2SCC(=O)c2c(N)n(C)c(=O)n(C)c2=O)c1 -17.5% [at 9.22 µM], CNc1nc2c(C)cccn2c(=O)c1C=Nc1ccc(OC)cc1 -17.3%, Cc1cccc(Cn2c(CN3CCC(C(=O)NCc4ccccc4Cl)CC3)cc3ccccc32)c1 0.813%, Cc1nc(N2CCC(C)CC2)c2c(C)c(C(=O)Nc3cc(F)ccc3C)sc2n1 11.2% [at 9.22 µM], Cc1ccccc1NC(=O)NC1(C(=O)N2CCCC2)CCCCC1 5.21%, O=C(CCSCc1cccc(F)c1)NCc1ccccc1 30.8%, CCOc1ccc(Nc2ncnc3scc(-c4ccc(OC)cc4)c23)cc1 -25.8%, CCOc1ccc(NC(=O)C(CC(C)C)N2Cc3ccccc3C2=O)cc1 (stereo unspecified) -8.38%, O=C(Nc1ccccc1F)C(c1ccccc1)N1Cc2ccccc2C1=O (stereo unspecified) 18.7%, COc1cccc(NC(=O)c2ccc3nc(CCc4ccccc4)oc3c2)c1 -1.82%, O=C(COc1ccc(-c2ccccc2)cc1)NN=C1CCCC1 -19.6%, CC1(C)OC(=O)C(=CSc2ccc(C(C)(C)C)cc2)C(=O)O1 -8.64%, Cc1ccsc1C1C(C#N)=C(N)OC2=C1C(=O)CC(C)(C)C2 (stereo unspecified) 3.22% [at 9.22 µM], CC(C)(C)NC(=O)COC(=O)c1cc(Cl)ccc1[N+](=O)[O-] -6.76%, COc1cc(NS(=O)(=O)c2ccc3c(c2)OCC(C(=O)N2CCCC2)O3)cc(OC)c1 (stereo unspecified) -0.229%, Cc1cc(C)c2c(NC(=O)C3CC3)nn(C)c2n1 2.71%, O=C(Nc1ccc2nc(SCCOc3ccccc3Cl)sc2c1)c1ccco1 1.78%, CC(C)CNc1ncnc2c1nnn2C 14%, CCOC(=O)c1c(C)oc2nc(C)nc(N3CCN(c4ccc(OC)cc4)CC3)c12 -15.4%, COc1ccc(CNC(=O)C2=Cc3cccc(OC)c3OC2)cc1OC -0.906%, COc1ccc(CCNC(=O)c2ccc(CSCc3ccc(C)cc3)o2)cc1OC -5.92%, COc1ccc(NC(=O)CSc2nnc(-c3ccccc3F)n2C2CC2)cc1S(N)(=O)=O -17.5%, Cc1nnc(SCC(=O)NNC(=O)c2ccc(Cl)cc2)n1CC1CCCO1 (stereo unspecified) -6.72%, CC(=O)NCC(=O)N1CCCC(C(=O)c2ccc3c4c(cccc24)CC3)C1 (stereo unspecified) 9.21%, O=C(C1COc2ccccc2O1)N(Cc1cccnc1)c1nc2c(F)cc(F)cc2s1 (stereo unspecified) -5.27%, COc1cc(Cl)c(C)cc1Nc1nnc(-n2nc(C)cc2C)c2ccccc12 1.63%, Cn1c(N)c(C(=O)COC(=O)c2ccccc2NCc2ccco2)c(=O)n(C)c1=O 9.32%, COc1cc(/C=C/C(=O)OCC(=O)N2CCOCC2)ccc1OCC#N -0.73%, COc1ccc2ncc3c(-c4ccc(C)c(C)c4)nn(CC(=O)NC4CCCC4)c3c2c1 -11.7%, Cc1cccc(NC(=O)c2ccc3nc(C(C)C)oc3c2)c1C 1.86%

Reference: PubChem BioAssay AID1487 (National Center for Advancing Translational Sciences (NCATS), 2009)
